TGFb SMAD3 inh = qHTS for Inhibitors of TGF-b | Potency, µM (top dose mostly 46.1 µM), without a hit: at the top dose activity, negative = inhibition, actives largely listed as inhibitors | HepG2 CAGA-GFP TGF-b/SMAD3 reporter, GFP fluorescence, 18 h; TGF-beta stimulated, 500 pg/mL final | 1.2% of 410,000 active; further: on the % scale 0 is the no-effect control and ±100 the full control effect; nearly all actives have a fitted effect of over 65% in size
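TGF-beta reporter screen: HEPG2 CAGA-GFP, 1% FBS, 500 pg/mL TGF-beta final, 18 h; per-cell GFP summed per well; curves fitted and categorized by class.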
ATXN2 expr inh = Primary qHTS for Inhibitors of ATXN expression; Potency, µM (series often up to 57 µM), without a hit: at the highest dose activity change, negative = inhibition, usual class: inhibitors; AID 1745845, 2022; 0.72% of 360,000 active; HEK-293 ATXN2-luciferase reporter, luminescence, 24 h; further: on the % scale 0 is the no-effect control and ±100 the full control effect; nearly all actives have a fitted effect of over 55% in size
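ATXN2-luciferase reporter cells (luciferase flanked by upstream and downstream ATXN2 gene portions) were treated 24 h at 37 °C with compounds at up to 57 uM. SteadyGlo luminescence gave expression; GF-AFC fluorescence gave viability.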
GLP1R inv ag = qHTS of GLP-1 Receptor Inverse Agonists (Inhibition Mode). Potency, µM (top dose mostly 38.3 µM), for the others: at the highest dose activity change, negative = inhibition, usual class: inhibitors. 1.6% of 410,000 active. Glucagon-like peptide 1 receptor (Homo sapiens), P43220. HEK293 GLP-1R CRE-luciferase, luminescence, 24 h; GLP-1R form is constitutively active; further: on the % scale 0 is the no-effect control and ±100 the full control effect; nearly all actives have a fitted effect of over 55% in size
Target sequence (P43220 whole entry, looked up): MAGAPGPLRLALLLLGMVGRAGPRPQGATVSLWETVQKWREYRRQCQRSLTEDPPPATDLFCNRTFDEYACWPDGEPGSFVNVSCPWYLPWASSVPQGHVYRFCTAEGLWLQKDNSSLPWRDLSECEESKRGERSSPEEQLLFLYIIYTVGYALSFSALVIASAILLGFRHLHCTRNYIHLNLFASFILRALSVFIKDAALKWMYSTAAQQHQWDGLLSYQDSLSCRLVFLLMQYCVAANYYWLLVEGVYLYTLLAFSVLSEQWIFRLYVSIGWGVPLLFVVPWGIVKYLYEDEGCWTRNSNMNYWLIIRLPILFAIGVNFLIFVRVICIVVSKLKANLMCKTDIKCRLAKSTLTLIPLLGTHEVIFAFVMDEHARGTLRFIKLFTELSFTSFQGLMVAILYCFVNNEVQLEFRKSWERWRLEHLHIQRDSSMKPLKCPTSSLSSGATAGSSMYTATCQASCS
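Cells are plated, allowed 12 hours at 37 deg C, then treated with compounds for 24 hr before luciferase detection reagent is added and luminescence is read after 12 min at room temperature. The HEK293 line carries constitutively active GLP-1R with a cAMP-responsive reporter.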
S2 tox = Viability Counterscreen for Primary qHTS for Inhibitors of ATXN expression; S2 cells (HEK-293 line with an ATXN2-luciferase reporter) viability, CellTiter-Fluor protease fluorescence, 24 h; AID 651635, 2014; 0.49% of 400,000 active; Potency, µM (doses to about 56.7 µM), actives largely listed as cytotoxic; further: nearly all actives have a fitted effect of over 40% in size
HepG2 viability = qHTS for Inhibitors of TGF-b: Cytotox Counterscreen; HepG2 CAGA-GFP viability, ATP luminescence, 18 h; Potency, µM (top dose mostly 46.1 µM), inactives show at the highest dose activity change, negative = cytotoxicity, actives largely listed as cytotoxic; 0.76% of 410,000 active; AID 588856, 2011
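CellTiter-Glo luminescence gave cytotoxicity after 18 hours at 37 degrees C. The cells were HepG2 CAGA-GFP in 1% FBS DMEM, stimulated with 500 pg/mL TGF-beta after compound addition. %Activity was normalised to no-cell wells (complete cell-killing) and DMSO (no toxicity), and curves were fitted and classified.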
GLP-1R agonist = qHTS of GLP-1 Receptor Agonists. HEK293 GLP-1R CRE-luciferase, luminescence, 4-6 h; cells express a hypersensitive GLP-1R form. Potency, µM (doses to about 45.6 µM), inactives show top-dose activation, actives largely listed as activators. 0.007% of 380,000 active. AID 624172, 2012; further: % of control where 0% means no effect
The depositor's hits bear a star; i = inactive; ? = inconclusive; / = no result given; [ ] = remark or other dose. Shown are actives, neighbours in structure and some others; about 3.7% of the full set was active somewhere. The call rests on the fitted dose curve; in most records, active means well fitted curve in the direction sought with a large enough effect; inconclusive means small, poorly fitted or top-dose-only effect, or another doubt; inactive means no such curve, though single readings can be large; an effect the other way counts as inactive or inconclusive. Potency means the concentration at half of the fitted maximal effect.

SMILES | TGFb SMAD3 inh | ATXN2 expr inh | GLP1R inv ag | S2 tox | HepG2 viability | GLP-1R agonist
CC(=O)[C@@]1(O)CC[C@H]2[C@@H]3C=C(Cl)C4=CC(=O)CC[C@]4(C)[C@H]3CC[C@@]21C | / | / | / | i | / | -3.2%
O=C(O)c1ccc(-c2c[nH]c3ncc(-c4ccccc4)cc23)cc1C1CCCC1 | / | 3.9% | / | / | / | /
O=C(Nc1c(Cl)cc([N+](=O)[O-])cc1Cl)c1cc(Cl)ccc1O | 1.26µM* | / | / | / | -62.5% | /
Cc1ccc(Cn2cc(/C=N/Nc3ccc([N+](=O)[O-])cn3)c3ccccc32)cc1 | 4.47µM* | -15.3% | 11.2µM* | i | -33.0% | 8.5%
O=Cc1ccc(CS)cc1 | -9.8% | / | / | / | -18.2% | /
COc1cc(NC2c3ccccc3C(=O)N2Cc2ccccc2Cl)cc(OC)c1 (stereo not drawn) | ? | 0.2% | 10µM* | i | -39.4% | 0.1%
C=C1C(=O)OC(CCCCCCCC)C1C(=O)O (stereo not drawn) | / | 9.8% | / | / | / | /
Cn1cc(CN2CCCC(C(=O)c3cc(F)ccc3F)C2)c2ccccc21 (stereo not drawn) | ? | ? | ? | ? | -53.4% | 11.2%
Cc1ccccc1-c1ccc(CN2CCc3nnc(CNC(=O)c4ccccn4)n3CC2)cc1 | / | / | / | i | / | /
O=C(CSc1nnc(SCc2cccc3ccccc23)s1)N/N=C/c1c[nH]c2ccccc12 | ? | 6.9% | 5.62µM* | i | -4.2% | 2.9%
O=C1CCC[C@@H]2CC(N(Cc3cc4ccccc4s3)c3ccccc3)C[C@@H]3CCN1[C@H]23 (stereo partly drawn) | -6.6% | / | / | / | 21.5% | /
CC(C)N(C(=O)[C@H]1CC(CC(=O)NCCC2=CCCCC2)C(=O)N2CCc3c([nH]c4ccccc34)[C@]12C)C(C)C (stereo partly drawn) | ? | ? | -4.6% | 39.8µM* | -7.8% | 1.3%
CCOc1ccc(NC(=S)N=Nc2c(O)[nH]c3ccccc23)cc1 | 7.94µM* | -31.6% | ? | ? | 8.91µM* | 9.8%
CCSc1nc2c(c(=O)[nH]c(=O)n2C)n1C/C=C(/C)Cl | 4.0% | 1.6% | 94.7% | i | 7.08µM* | 0.2%
COCCN1CCN(C(=O)c2cnn(-c3nccc(-c4ccco4)n3)c2C(C)C)CC1 | / | / | / | i | / | /
COc1ccc(Cn2cc(C(=O)c3ccc(F)cc3)c(=O)c3cc4c(cc32)OCCO4)cc1 | 11.3% | 2.3% | 19.4% | i | -4.9% | /
CCOc1ccc(NC(=O)c2cc(S(=O)(=O)NC3CCCCCC3)ccc2F)cc1 | ? | / | ? | / | -20.5% | /
CNC(=O)c1cc(Oc2ccc(NC(=O)Nc3cc(C(C)(C)C)nn3-c3ccc4ncccc4c3)c(F)c2)ccn1 | / | 1.37µM* | / | / | / | /
NC(=S)NS(=O)(=O)c1ccc(N)cc1 | / | / | / | / | / | 1.9%
O=C(Nc1cc(Cl)cc(Cl)c1)c1ccc(F)c(S(=O)(=O)NC2CCCCC2)c1 | ? | ? | ? | ? | -93.8% | /
Oc1ccc(C=Cc2cc(O)cc(O)c2)cc1 | / | 59.2% | / | / | / | /
CCOC(=O)c1ccc(N2C(=O)c3[nH]nc(-c4ccc(C)cc4)c3C2c2ccc(O)cc2)cc1 (stereo not drawn) | ? | ? | ? | ? | -52.6% | 0.1%
O=C(N/C(=C\c1ccc(Cl)cc1)C(=O)N1CCCCC1)c1ccco1 | -25.6% | 3.5% | 10µM* | i | 0.1% | 10.1%
COC(=O)CC1(C(=O)OC)Oc2ccc(Br)cc2C(=O)N1c1ccc(Br)cc1Cl (stereo not drawn) | ? | -19.5% | 10µM* | ? | 1.7% | 14.4%
Cc1nnc(N/N=C\c2ccc(-c3ccccc3[N+](=O)[O-])o2)n1N | 8.91µM* | 7.2% | 0.0% | i | -105.8% | -43.6%
SMILES | TGFb SMAD3 inh | ATXN2 expr inh | GLP1R inv ag | S2 tox | HepG2 viability | GLP-1R agonist
C[C@@H]1C/C=C/C=C/C=C/C=C/[C@H](O[C@@H]2O[C@H](C)[C@@H](O)[C@H](N)[C@@H]2O)C[C@@H]2O[C@](O)(C[C@@H](O)C[C@H]3O[C@@H]3/C=C/C(=O)O1)C[C@H](O)[C@H]2C(=O)O | / | / | / | i | / | /
O=C(NCc1ccc(Cl)cc1)c1ccccc1Oc1ccccc1 | -25.3% | 13.8% | 2.82µM* | i | -16.1% | 2.9%
CC1CCCC(C)N1C(=O)CSc1nnnn1-c1cccc2c1CCCC2 (stereo not drawn) | 0.0% | -16.1% | 7.94µM* | i | 0.7% | -2.0%
CS(=O)(=O)c1ccc(C(=O)OCC(=O)N2CCN(CCC3CCCCC3)CC2)cc1[N+](=O)[O-] | 3.98µM* | 3.55µM* | / | ? | 3.16µM* | -19.6%
Cc1cccnc1-c1cccc2c1OC(CNC(=O)/C=C/c1cccs1)C2 (stereo not drawn) | / | / | / | i | / | /
CCn1c(SCC(=O)Nc2oc(-c3ccccc3)c(-c3ccccc3)c2C#N)nnc1-c1ccco1 | ? | -1.6% | ? | i | -5.4% | -10.1%
C/C(=N\Nc1nc(C(C)(C)C)cs1)c1ccccc1 | ? | / | 8.91µM* | ? | -25.8% | -0.5%
COC(=O)c1ccccc1NC(=O)NCc1ccc2c(c1)CCN2C(=O)c1ccccc1 | ? | 0.0% | 13.9% | ? | -10.6% | /
O=C(CN1CCN(CC(=O)Nc2ccc(OCc3ccccc3)cc2)CC1)Nc1ccc(F)cc1 | ? | -5.2% | 8.91µM* | ? | 9.9% | 7.5%
CC(C)(C)CC(C)(C)NCC(O)COc1ccc2c(c1)CCC2 (stereo not drawn) | ? | ? | 10µM* | ? | -96.0% | -3.8%
CCCOC(=O)c1ccc(Oc2c(-c3ccc(OCC)cc3O)n[nH]c2C)cc1 | 11.2µM* | ? | ? | / | 11.2µM* | -8.3%
Cc1cccc(/C=C/c2onc(C)c2S(=O)(=O)N2CCC(C(=O)N3CCCCCC3)CC2)c1 | ? | -24.4% | 2.82µM* | i | -10.8% | -4.3%
Cc1ccc(-c2cc(C(=O)N3CCOCC3)no2)cc1 | 8.2% | ? | 3.16µM* | i | -4.0% | -5.7%
N#CCC(=O)N/N=C/c1cn(Cc2ccccc2C#N)c2ccccc12 | 29.1% | -12.5% | 6.2% | i | 6.4% | 1.3%
Cc1ccc(-c2nc(=Nc3ccccc3)sn2-c2ccccc2)cc1 | 3.55µM* | / | / | / | 4.47µM* | /

Compound activity from PubChem.
